Y pestis TopoI = blocks Yersinia pestis topoisomerase I activity; Y. pestis Topo-I cleavage product accumulation, plate reader; activity, % at 10 µM; 360,000 compounds, 0.064% hits; in the data active means activity above about 50%, passing the limit was not always enough
DUSP3 inh = DUSP3 (human) phosphatase inhibition; AID 1654; inhibition, % at 13.3 µM; 290,000 compounds, 0.52% hits; recombinant VHR phosphatase, pNPP absorbance; P51452; in the data active means inhibition above about 50%
Target sequence (P51452 whole entry, looked up): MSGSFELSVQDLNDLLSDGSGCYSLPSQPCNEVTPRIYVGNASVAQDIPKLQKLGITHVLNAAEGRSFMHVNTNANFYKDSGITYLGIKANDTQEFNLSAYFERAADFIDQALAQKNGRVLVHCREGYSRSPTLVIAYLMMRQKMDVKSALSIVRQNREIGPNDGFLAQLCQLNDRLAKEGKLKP
TcdB GH inh = TcdB glycohydrolase inhibition; P18177; TcdB glycohydrolase enzymatic assay, plate reader; inhibition, % at 9.99 µM; 350,000 compounds, 0.24% hits; AID 652162; in the data active means inhibition above about 10%
PfHsp40 yeast = rescue of PfHsp40-mediated yeast toxicity | 340,000 compounds, 0.68% hits | growth rescue, % at 12.5 µM | S. cerevisiae expressing PfHsp40, growth rescue, ATP luminescence; in the data active means growth rescue above about 28%, passing the limit was not always enough;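 further: yeast W303a lacking pdr1 and pdr3 grown in galactose medium; growth measured after three days at 30 °C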
BH1578 lux ind = inducers of Vibrio cholerae quorum light production without autoinducers | 350,000 compounds, 0.16% hits | V. cholerae BH1578 lux reporter, luminescence, 6 h | AID 588436 | activation, % at 18.7 µM; in the data active means activation mostly above about 9.7%, no sharp cut-off
BioA inh = inhibitors of Mycobacterium tuberculosis BioA enzyme. 360,000 compounds, 0.096% hits. purified M. tuberculosis BioA enzyme, plate reader. inhibition, % at 9.99 µM; in the data active means inhibition above about 40%
An asterisk follows results filed as active; i = inactive; ? = inconclusive; . = not tested or not shown. Shown are actives, neighbours in structure and some others; about 1.2% of the full set was active somewhere.

SMILES | Y pestis TopoI | DUSP3 inh | TcdB GH inh | PfHsp40 yeast | BH1578 lux ind | BioA inh
ClCCN(CCCl)c1ccc(C=NNc2ncccn2)cc1 | 3.1 | . | 0.9 | 35.3* | -0.8 | -0.8
CCCN(Cc1cc2cccc(C)c2[nH]c1=O)C(=O)c1cccc(OC)c1 | -8.1 | . | . | 72.5* | i | -0.6
Cc1ccc(S(=O)(=O)N2CCOC23CCN(C(=O)c2cc(Cl)ccc2Cl)CC3)cc1 | 20.9 | -12.9 | -0.1 | 90.6* | 0.4 | 1.3
CCN(CC)c1ccc(NC(=O)Cn2c(C(C)NC(=O)c3ccccc3)nc3ccccc32)cc1 (stereo not drawn) | 7.5 | 55.4* | 0.5 | -0.8 | i | -1.7
CCC1=NN(C(=O)c2cccc(Br)c2)C(O)(c2ccc(Br)cc2)C1 (stereo not drawn) | 24.7 | -9.6 | -0.4 | 91.2* | -0.2 | .
CCCCCOc1ccc(N2C(=O)C(C)CNC2=S)cc1 (stereo not drawn) | . | 13.3 | 0.7 | . | . | .
CCCCOC(=O)c1ccccc1N | 6.5 | . | -0.1 | -1.8 | -0.3 | -1.1
CCOC(=O)C1=C(C)NC(=S)N(C(C)=O)C1c1ccc(OC)c(OC)c1 (stereo not drawn) | 0.7 | 21.3 | 1.2 | -1.1 | i | 1.2
COc1cc(CCC(=O)N2CC(C)OC(C)C2)cc(OC)c1OC (stereo not drawn) | 1.2 | -1.5 | 1.6 | -0.1 | i | -2.3
O=C(C1CCC(CNS(=O)(=O)c2cccc3cccnc23)CC1)N1CCc2ccccc21 (stereo not drawn) | 11.1 | 54.5* | 0.7 | 9.1 | -0.5 | -0.7
N#Cc1ncc(N=Cc2ccc(N(CCCl)CCCl)cc2)s1 | -9.2 | . | 1.2 | -0.1 | -0.8 | -2.0
CC(C)c1ccc(CN2CCC(C)(Oc3ccc(Cl)cc3)C2)cc1 (stereo not drawn) | 26.0 | . | -0.2 | . | -0.2 | 1.3
COc1ccc(Cn2ccnc2SCC(=O)Nc2ccccc2)cc1 | -8.2 | 10.1 | 0.7 | 0.0 | 0.2 | -0.1
COc1ccc(C(C(=O)NC(C)(C)C)N(Cc2ccco2)C(=O)CCC(=O)Nc2cc(C)on2)cc1 (stereo not drawn) | -5.4 | 4.0 | . | -0.3 | -0.2 | 0.4
CCC(=O)NC(=S)Nc1ccc(NC(=O)c2ccc(C)c([N+](=O)[O-])c2)cc1 | -4.3 | 8.1 | 0.8 | -0.4 | -0.2 | .
CN(C)CCCNS(=O)(=O)c1ccc(NC2CCCCCC2)c([N+](=O)[O-])c1 | -25.5 | 52.0* | -6.5 | -0.3 | 0.2 | 1.7
C/C=C/c1ccc(OCCOc2cc(C=O)ccc2OC)c(OC)c1 | 43.7 | -8.5 | . | 39.3* | 0.7 | .
CN(c1ccccc1C(=O)N1CCN(c2cccc(Cl)c2)CC1)S(C)(=O)=O | 7.2 | -15.6 | . | -1.1 | i | 2.2
Cn1cnnc1SCC(=O)NC1CCCCC1 | -11.1 | 13.1 | 15.0* | -1.4 | 3.7 | -1.5
O=C(O)/C(=C\c1ccc2ccccc2c1)c1cccc2ccccc12 | 2.0 | . | 3.0 | 117.4* | -0.3 | .
COC(=O)C1=C(c2ccc(S(C)(=O)=O)cc2)C[C@@H]2CC[C@H]1N2C(=O)N1CCCC1 | 1.4 | . | 0.5 | 0.9 | i | 2.2
C(=N\Nc1ncnc2sc3c(c12)CCC3)/c1cccs1 | 4.7 | 9.7 | . | -1.2 | -0.4 | -1.5
COc1ccc(Cn2c(C3CCCCC3)nc3c(c(=O)c4ccccc4n3C)c2=O)cc1 | . | 54.1* | . | . | . | .
Oc1ccc(/C=N/N2CCN(Cc3ccccc3)CC2)cc1 | 4.3 | 20.0 | 17.6* | -0.5 | -0.3 | -1.0
CC(=O)Oc1cccc2c1C(=O)C1CC=CC(OC(C)=O)C1C2=O (stereo not drawn) | 60.9* | . | -1.1 | 0.1 | . | .
SMILES | Y pestis TopoI | DUSP3 inh | TcdB GH inh | PfHsp40 yeast | BH1578 lux ind | BioA inh
O=C(COc1ncnc2ccccc12)NCCc1ccc(F)cc1 | -4.4 | 14.5 | 12.9* | -0.7 | -1.4 | .
Cc1c(CCCC(=O)O)sc(N)c1C(=O)c1cccc(C(F)(F)F)c1 | -8.4 | . | 10.8* | -0.2 | i | -0.4
O=C(Cc1c(C(=O)O)[nH]c2ccc(Cl)cc12)Nc1ccc2c(c1)OCCO2 | 1.3 | 51.7* | . | 0.7 | -0.3 | 0.9
OCCN(CCO)c1cc2c3ccccc3ccc2c2ccccc12 | -31.3 | . | 0.3 | 528.5* | i | .
CC1CN(C(=O)c2cc3cc(F)ccc3[nH]2)CC(C)O1 (stereo not drawn) | -1.6 | 53.0* | 0.8 | -0.9 | i | 0.0
Cc1ccc(S(=O)(=O)Nc2ccc3c(c2)C(=O)N([C@@H](C)CO)C[C@H](C)[C@@H](CN(C)Cc2ccncc2)OCCCC[C@H](C)O3)cc1 | . | . | -3.6 | . | . | 0.8
Cc1ccc(S(=O)(=O)Nc2ccc3ncccc3c2[N+](=O)[O-])cc1 | 6.2 | . | 5.9 | 0.2 | -0.8 | .
COc1ccc(-n2cc(C(=O)O)c3ccccc3c2=O)cc1 | 4.9 | 40.9 | 1.2 | -0.6 | i | -0.3
CC1CCCN(C(=O)c2ccc3nc[nH]c3c2)C1 (stereo not drawn) | 1.6 | 51.9* | . | -1.0 | -0.2 | .
COc1ccc2nc(NN=C(C)c3ccccn3)cc(C)c2c1 | 17.2 | . | 1.1 | 783.6* | i | .
O=C(CC(=O)c1ccccc1)CS(=O)(=O)c1ccccc1 | 7.9 | . | 1.5 | 60.0* | -1.0 | -0.5
Cc1ccc2oc3c(c(=O)c2c1)C(c1cccs1)N(CCCN(C)C)C3=O (stereo not drawn) | 5.2 | -16.7 | . | -0.2 | i | 59.1*
COc1ccc(-c2nc(CN3CCN(Cc4cccc(Cl)c4)CC3)c(C)o2)cc1 | 28.0 | -6.4 | 1.1 | 0.1 | i | 2.4
CCOc1ccccc1N1CCN(Cc2ccc(OC)c(OC)c2)CC1 | 5.8 | -7.5 | . | 1.3 | 0.2 | 0.8
Cc1nc2ccccn2c1-c1ccnn1S(=O)(=O)c1ccc(F)cc1 | 18.7 | 16.6 | 15.4* | 0.4 | 0.6 | -0.8
O=C(Cn1ccccc1=S)c1ccc(Cl)c(Cl)c1 | -1.0 | . | 1.0 | . | -0.8 | -0.6
CCSc1nc(-c2ccc(OC)cc2)ccc1C#N | 19.5 | 10.0 | . | 18.0 | -0.3 | 2.5
CCCNC(=O)[C@H]1[C@H](CO)[C@H]2Cn3c(ccc(-c4ccc(C(=O)N(C)C)cc4)c3=O)[C@H]2N1CCC | . | . | -0.6 | . | . | -0.4
CCCn1c(N)c(C(=O)COC(=O)c2cccc(S(=O)(=O)N3CCOCC3)c2)c(=O)[nH]c1=O | 5.0 | . | 13.4* | 1.5 | i | -0.2
CCN=C1S/C(=C\c2cn(CC(=O)NCCOC)c3ccccc23)C(=O)N1CC | 1.5 | 15.1 | 2.2 | 1.9 | -0.3 | -0.1
CCN(CC(=O)Nc1ccc2c(c1)OC(F)(F)O2)Cc1nc2ccccc2c(=O)[nH]1 | 0.6 | -6.4 | . | 10.4 | -0.3 | -0.3
Cc1ccccc1Oc1nc(-c2ccccn2)nc2ccccc12 | 31.3 | -15.2 | 2.1 | 244.6* | -0.6 | 0.0
CCCCCN(C(=O)COC(=O)COc1c(C)cc(C)cc1C)c1c(N)n(CCCC)c(=O)[nH]c1=O | 6.1 | . | 0.8 | -0.1 | 0.6 | .
O=C(CN1C(=O)COc2ccccc21)NCCCN1CCCC1 | -0.2 | -3.6 | 1.9 | 1.0 | 0.5 | -0.7
O=C(CNS(=O)(=O)c1ccc2c(c1)OCCCO2)N1CCN(Cc2ccccc2)CC1 | 7.9 | . | -0.4 | 0.7 | -0.3 | -1.3
CCC(c1nnnn1Cc1ccco1)N(Cc1cc2cc(C)cc(C)c2[nH]c1=O)CC1CCCO1 (stereo not drawn) | 8.9 | 35.8 | . | 0.0 | -0.4 | -1.0
C=CCC[C@@H](Cc1ccc(F)cc1)C(=O)OC[C@H]1CCCN1C(=O)[C@@H](CC=C)CC(=O)N[C@H](CO)Cc1ccccc1 | 17.8 | . | 0.3 | 38.6* | i | -0.6
Cc1ccc(C(=O)Nc2scc(-c3ccccc3)c2C(=O)O)cc1 | 2.2 | . | 12.0* | 118.9* | i | 4.2
O=C(CCN1C(=O)/C(=C/c2ccccc2)SC1=S)N[C@@H](CO)Cc1ccccc1 | 29.4 | 14.9 | 2.1 | 0.8 | -0.4 | -0.5
Cc1ccc(S(=O)(=O)N2CCOC23CCN(C(=O)c2ccc(Cl)cc2Cl)CC3)cc1 | ? | -3.6 | -0.2 | 2.7 | 0.2 | 1.9

Screening data from PubChem.
